PubChem BioAssay (Tox21)
Results filed as inconclusive are left out. A call without a number means that no potency is given here. Unmarked numbers belong to inactive results. Calls of active or inactive are those of the source. Unless noted, calls come from the whole dose curve.

Key:
[1] = qHTS assay to identify small molecule agonists of the vitamin D receptor (VDR) signaling pathway - cell viability counter screen (AID 743224; active = well fitted curve in the direction sought with a large enough effect in the repeat runs; an effect the other way counts as inactive or inconclusive; note: series mostly up to about 63 µM; nearly all actives have a fitted effect of over 50% in size)
Outline: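 In parallel with the bla FRET readout, cytotoxicity toward VDR-bla cells after 16 h compound exposure was assessed by CellTiter-Glo, with luminescence recorded after a 30 min room-temperature incubation.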

[2] = qHTS assay to identify small molecule antagonists of the vitamin D receptor (VDR) signaling pathway - cell viability counter screen (AID 743225; active = well fitted curve in the direction sought with a large enough effect in the repeat runs; an effect the other way counts as inactive or inconclusive; note: nearly all actives have a fitted effect of over 50% in size)
Outline: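 Read-out: CellTiter-Glo luminescence measured 30 min after reagent addition at room temperature. Cells were VDR-bla HEK 293T exposed 16 h at 37C, 5% CO2, to compound with 3 nM final calcitriol agonist.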

[3] = qHTS assay to identify small molecule agonists of the NFkB signaling pathway - cell viability counter screen (AID 1159515); note: series mostly up to about 61 µM; nearly all actives have a fitted effect of over 55% in size
Outline: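 Plate 2,000 NFkB-bla ME-180 cells/well; incubate overnight. Add compounds, 5 hr at 37 C. Add FRET substrate, 1.5 hr RT. Add CellTiter-Glo, 30 min RT; read luminescence.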

[4] = qHTS assay to identify small molecule agonists of the endoplasmic reticulum stress response signaling pathway (AID 1159516; active = well fitted activation curve with a large enough effect in the signal ratio in the repeat runs, not every such curve was filed as active; the % refers to the signal ratio)
Outline: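 Beta-lactamase expression from the ER stress response element in HeLa reporter cells is quantified with the LiveBLAzer B/G FRET substrate, read at 405 nm excitation after 2 hr at room temperature, following 5 hr compound treatment at 37 C.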

[5] = qHTS assay to identify small molecule agonists of the endoplasmic reticulum stress response signaling pathway - cell viability counter screen (AID 1159517); note: series mostly up to about 61 µM; nearly all actives have a fitted effect of over 50% in size
Outline: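 ESRE-bla HeLa cells (1,500/well) were plated overnight at 37 C and exposed to compounds for 5 hr. After the 2 hr beta-lactamase substrate read, CellTiter-Glo went into the same wells, and luminescence was read after 30 min at room temperature.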

[6] = qHTS assay to identify small molecule antagonists of the retinoid-related orphan receptor gamma (ROR-gamma) signaling pathway - cell viability counter screen (AID 1159520; active = well fitted curve in the direction sought with a large enough effect in the repeat runs; an effect the other way counts as inactive or inconclusive; note: nearly all actives have a fitted effect of over 50% in size)
Outline: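 Cytotoxicity was read from cellular ATP (CellTiter-Glo luminescence) after 16 hr at 37 C with 1 uM doxycycline induction. The inducer was added 2 hr after compound transfer to Tet-on ROR gamma CHO cells.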

[7] = target: Nuclear receptor ROR-gamma (Homo sapiens) (UniProt P51449); test: qHTS assay to identify small molecule antagonists of the retinoid-related orphan receptor gamma (ROR-gamma) signaling pathway (AID 1159521; active = well fitted curve in the direction sought with a large enough effect in the repeat runs; an effect the other way counts as inactive or inconclusive; note: nearly all actives have a fitted effect of over 50% in size; note: potency is the fitted concentration of half-maximal effect;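 for activity change, negative = inhibition: CHO cells with doxycycline inducible ROR-gamma driving an RORE luciferase reporter; top concentration of the series differs between compounds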)
Outline: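 CHO Tet-on RORγ, RORE-luc reporter. Cpd 2 h pre-incubation, then dox hyclate 1 uM final, 16 h, 37 C/5% CO2. ONE-Glo luminescence; decrease = antagonist.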

[8] = qHTS assay to identify small molecule agonists of the AP-1 signaling pathway - cell viability counter screen (AID 1159525); note: nearly all actives have a fitted effect of over 55% in size
Outline: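 Intracellular ATP by Cell Titer Glo luminescence (30 min, RT) in the same ME-180 AP-1-bla wells after the 5 h compound exposure at 37 °C. Normalised to tetra n-octyl ammonium bromide and DMSO controls.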

[9] = qHTS assay to identify small molecule agonists of the AP-1 signaling pathway (AID 1159526)
[10] = target: Retinoic acid receptor RXR-alpha (Homo sapiens) (UniProt P19793); test: qHTS assay to identify small molecule agonists of the RXR signaling pathway (AID 1159527); note: nearly all actives have a fitted effect of over 35% in size
Outline: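 Read-out: beta-lactamase FRET ratio (405 nm excitation, 460 and 530 nm emission) after 2 hr substrate loading at room temperature. Cells were RXR-alpha-UAS-bla HEK 293T treated with compounds for 16 hr in 2% charcoal-stripped FBS medium.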

Retinoic acid receptor RXR-alpha (Homo sapiens), sequence (P19793 whole entry, looked up): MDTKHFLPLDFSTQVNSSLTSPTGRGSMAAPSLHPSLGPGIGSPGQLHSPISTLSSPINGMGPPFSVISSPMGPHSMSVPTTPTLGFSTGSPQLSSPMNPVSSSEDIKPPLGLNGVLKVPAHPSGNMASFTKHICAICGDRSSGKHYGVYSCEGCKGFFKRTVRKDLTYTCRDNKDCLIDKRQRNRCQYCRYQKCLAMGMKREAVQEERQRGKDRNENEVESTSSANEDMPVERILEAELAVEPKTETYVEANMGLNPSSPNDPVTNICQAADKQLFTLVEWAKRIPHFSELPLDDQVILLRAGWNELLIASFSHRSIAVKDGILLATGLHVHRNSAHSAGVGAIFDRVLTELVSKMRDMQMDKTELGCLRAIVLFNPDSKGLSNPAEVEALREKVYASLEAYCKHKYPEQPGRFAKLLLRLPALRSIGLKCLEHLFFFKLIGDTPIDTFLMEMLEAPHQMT

SMILES | Potency [1] | Potency [2] | Potency [3] | Potency [4] | outcome [5] | Potency [6] | Potency [7] | Potency [8] | Potency [9] | activity, negative = cytotoxicity [6] | activity change, negative = inhibition [7] | viability change, negative = cytotoxic [8] | activation [9] | Potency [10]
N#CCCNCCC#N | inactive | inactive | inactive | inactive | inactive | inactive | inactive | inactive | inactive |  |  |  |  | 
Nc1cnn([C@@H]2O[C@H](CO)[C@@H](O)[C@H]2O)c(=O)n1 | inactive | inactive | inactive | inactive | inactive | inactive | 21.7 µM (active) | inactive | inactive |  |  |  |  | 
O=C(O)C(c1ccc(Cl)cc1)c1ccc(Cl)cc1 | inactive | inactive | inactive | inactive | inactive | inactive | inactive | inactive | inactive |  |  |  |  | 
NCc1ccccc1 | inactive | inactive | inactive | inactive | inactive | inactive | inactive | inactive | inactive |  |  |  |  | 
NC1CCN(c2nc3c(cc2F)c(=O)c(C(=O)O)cn3-c2ccc(F)cc2F)C1 (stereo unspecified) | inactive | inactive | inactive | inactive | inactive | inactive | inactive | inactive | inactive |  |  |  |  | 
CCOc1ccc(NC(=O)CC(C)=O)cc1 | inactive | inactive | inactive | inactive | inactive | inactive | inactive | inactive | inactive |  |  |  |  | 
CCCCOCCOCCOCCOCCO | inactive |  | inactive | inactive | inactive | inactive | inactive | inactive | inactive |  |  |  |  | 
Cc1ccc(C(=O)C(C)CN2CCCCC2)cc1 (stereo unspecified) | inactive |  | inactive | inactive | inactive | inactive | inactive | inactive | inactive |  |  |  |  | 
Cc1ncsc1CCO | inactive | inactive | inactive | inactive | inactive | inactive | inactive | inactive | inactive |  |  |  |  | 
O=C(CCN1CCN2CCCC2C1)N1c2ccccc2Sc2ccc(Cl)cc21 (stereo unspecified) | inactive | inactive | inactive | inactive | inactive |  |  |  |  | -0.0801% [at 19 µM] | -2.48% [at 19 µM] | -1.69% [at 15.8 µM] | -5.81% [at 15.8 µM] | 
CCOC(=O)C1=C(C)NC(C)=C(C(=O)OC)C1c1cccc([N+](=O)[O-])c1 (stereo unspecified) | inactive | inactive | inactive | inactive | inactive | inactive | inactive | inactive | inactive |  |  |  |  | 
CCCCC(CC)(CO)CO | inactive | inactive | inactive | inactive | inactive | inactive | inactive | inactive | inactive |  |  |  |  | 
CCOC(=S)SSC(=S)OCC | inactive | inactive | inactive | inactive | inactive | inactive | inactive | inactive | inactive |  |  |  |  | 
CCCCOC(O)CC (stereo unspecified) | inactive |  | inactive | inactive | inactive | inactive | inactive | inactive | inactive |  |  |  |  | 
Cc1ccccn1 | inactive | inactive | inactive | inactive | inactive | inactive | inactive | inactive | inactive |  |  |  |  | 
CC(C)(C)c1cc(CO)cc(C(C)(C)C)c1O | inactive | inactive | inactive | inactive | inactive | inactive | inactive | inactive | inactive |  |  |  |  | 
CCCC(C)C | inactive | inactive | inactive | inactive | inactive | inactive | inactive | inactive | inactive |  |  |  |  | 

SMILES | Potency [1] | Potency [2] | Potency [3] | Potency [4] | outcome [5] | Potency [6] | Potency [7] | Potency [8] | Potency [9] | activity, negative = cytotoxicity [6] | activity change, negative = inhibition [7] | viability change, negative = cytotoxic [8] | activation [9] | Potency [10]
Cn1c(NCCN(CCO)CCCc2ccc([N+](=O)[O-])cc2)cc(=O)n(C)c1=O | inactive | inactive | inactive | inactive | inactive | inactive | inactive | inactive | inactive |  |  |  |  | 
CCCCCCCCCCCCC(=O)O | inactive | inactive | inactive | inactive | inactive | inactive | inactive | inactive | inactive |  |  |  |  | 
N[C@H]1C(O)O[C@H](CO)[C@H](O)[C@@H]1O (stereo partly specified) | inactive | inactive | inactive | inactive | inactive | inactive | inactive | inactive | inactive |  |  |  |  | 
CCCCOc1ccc(CC(=O)NO)cc1 | inactive | inactive | inactive | inactive | inactive | inactive | inactive | inactive | inactive |  |  |  |  | 
O=C(NS(=O)(=O)/C=C/c1cccs1)c1ccc(F)cc1Br | inactive | inactive | inactive | inactive | inactive | inactive | inactive | inactive | inactive |  |  |  |  | 
O=CNc1ccccc1 | inactive | inactive | inactive | inactive | inactive | inactive | inactive | inactive | inactive |  |  |  |  | 
Oc1ccc2c(c1)OCO2 | inactive | inactive | inactive | inactive | inactive | inactive | inactive | inactive | inactive |  |  |  |  | 
CCOc1cc(OCC)c(C(=O)CCC(=O)O)cc1OCC | inactive | inactive | inactive | inactive | inactive | inactive | inactive | inactive | inactive |  |  |  |  | 
C=C(C)C(=O)OCCN(C)C | inactive | inactive | inactive | inactive | inactive | inactive | inactive | inactive | inactive |  |  |  |  | 
O=C1CCCCCO1 | inactive | inactive | inactive | inactive | inactive | inactive | inactive | inactive | inactive |  |  |  |  | 
Nc1ccc(C(=O)N2CC3CC(CN(Cc4ccccc4)C3)C2)cc1 | inactive | inactive | inactive | inactive | inactive | inactive | inactive | inactive | inactive |  |  |  |  | 
O=C(Nc1ccccc1)OCC(CN1CCCCC1)OC(=O)Nc1ccccc1 (stereo unspecified) |  | inactive | inactive | inactive | inactive | inactive | inactive | inactive | inactive |  |  |  |  | 
COC(Cc1ccccc1)OC | inactive | inactive | inactive | inactive | inactive | inactive | inactive | inactive | inactive |  |  |  |  | 
CC(C)(C)c1ccc(S)cc1 |  | inactive | inactive | inactive | inactive | inactive | inactive | inactive | inactive |  |  |  |  | 
CC(=O)O[C@H]1C[C@@H]2CC[C@@H]3[C@H](CC[C@@]4(C)[C@H]3C[C@H]([N+]3(C)CCCCC3)[C@@H]4OC(C)=O)[C@@]2(C)C[C@@H]1N1CCCCC1 | inactive | inactive | inactive | inactive | inactive | inactive | inactive | inactive |  |  |  |  |  | inactive
O=C(c1ccc(O)cc1)c1ccc(O)cc1 | inactive | inactive | inactive | inactive | inactive | inactive | inactive | inactive | inactive |  |  |  |  | 
CCCCCOC(=O)c1ccc(O)cc1 | inactive | inactive | inactive | inactive | inactive | inactive | inactive | inactive |  |  |  |  |  | inactive
